According to PubChem BioAssay:
Calls of active or inactive are those of the source. Unless noted, the rule behind the calls is not given here.

Legend:
[1] = tested on: XIP peptide (Xip251-270) binding; test: XIP fragment 251-270 binding compounds – biochemical, small-molecule microarray, fluorescence 635/667 nm, 0.1 µg/mL protein, primary screen (AID 1182); details: fluorescent protein binding, 635 nm, higher = more signal, called active from +8 up or from −8 down
XIP peptide (Xip251-270) = test: compounds binding XIP fragment 251-270 – biochemical, small-molecule microarray, fluorescence 635/667 nm, 0.5 µg/mL protein, primary screen (AID 1183); details: fluorescence 635 nm, higher = more signal
[2] = blood-stage malaria parasite viability loss – strain 3D7, DAPI fluorescence, 100 nL, primary screen (AID 1184);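 note: parasites grown inside human red blood cells in medium with human serum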; details: P. falciparum 3D7 growth, 3 d, higher = more signal
[3] = molecular target: Homeobox protein Hox-A13 (Mus musculus) (UniProt Q62424); test: disruptors of Hoxa13 oligonucleotide interaction – biochemical, fluorescence polarization, labeled oligonucleotide, primary screen (AID 1185); details: Hoxa13:DNA binding, 15 min, higher = more signal, called active from +8 up or from −8 down
Sequence of Homeobox protein Hox-A13 (Mus musculus) (Q62424 whole entry, looked up): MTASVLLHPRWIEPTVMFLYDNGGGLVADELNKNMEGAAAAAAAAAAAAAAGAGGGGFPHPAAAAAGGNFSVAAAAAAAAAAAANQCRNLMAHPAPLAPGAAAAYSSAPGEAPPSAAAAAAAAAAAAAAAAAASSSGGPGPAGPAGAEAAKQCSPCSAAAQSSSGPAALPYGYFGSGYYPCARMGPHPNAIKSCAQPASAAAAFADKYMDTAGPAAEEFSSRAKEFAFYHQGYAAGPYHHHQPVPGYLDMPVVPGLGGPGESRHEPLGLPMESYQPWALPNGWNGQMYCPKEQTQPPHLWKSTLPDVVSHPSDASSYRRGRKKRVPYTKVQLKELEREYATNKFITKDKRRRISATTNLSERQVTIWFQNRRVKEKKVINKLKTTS

[4] = blockers of DNA damage checkpoint Chk1 activation – imaging, HeLa, hydroxyurea, phospho-Chk1 antibody, percent positive cells, primary screen (AID 1186); details: hydroxyurea-induced phospho-Chk1 immunofluorescence imaging, higher = more signal
[5] = blockers of DNA damage checkpoint Chk1 activation – imaging, HeLa, hydroxyurea, phospho-Chk1 nuclear intensity, primary screen (AID 1187); details: hydroxyurea-induced phospho-Chk1 immunofluorescence imaging, higher = more signal

With CCCCCCCCCCC(O)C1C=CC2C(=O)N(C)C(=O)C2N1Nc1ccccc1 (stereo unspecified) the composite z-score [1] was 1.04 (inactive), the composite z-score (XIP peptide (Xip251-270)) was -1.39 and the z-score [2] was -0.0339. The z-score [3] was -2.87 (inactive), the z-score [4] was 0.999 (inactive) and the z-score [5] was 0.135 (inactive).

With Cc1c(NC(=O)/C(C#N)=C/C=C/c2ccc([N+](=O)[O-])cc2)c(=O)n(-c2ccccc2)n1C the composite z-score [1] was 1.97 (inactive), the composite z-score (XIP peptide (Xip251-270)) was 0.77 and the z-score [2] was -0.363. For the same compound, the z-score [3] was -4.12 (inactive), the z-score [4] was -0.023 (inactive) and the z-score [5] was 0.501 (inactive).

In the case of C=CCNC(=O)[C@H]1[C@@H]2C(=O)O[C@@H](c3ccccc3)[C@@H](c3ccccc3)N2[C@@H](c2ccc(OCCO)cc2)[C@]12C(=O)Nc1ccc(C#Cc3ccc(OC)cc3)cc12, the composite z-score [1] is reported as 0.43 (inactive), the composite z-score (XIP peptide (Xip251-270)) is reported as 0.773 and the z-score [2] is reported as -2.39. The z-score [3] was -0.279 (inactive), the z-score [4] was 0.165 (inactive) and the z-score [5] was 0.202 (inactive).

In the case of COc1ccc([Si](C)(C)[C@@H]2[C@@H](CC(=O)N3Cc4ccccc4C[C@H]3CO)O[C@]3(C(=O)N(Cc4ccc(I)cc4)c4ccccc43)[C@H]2C)cc1, the composite z-score [1] is reported as 0.153 (inactive), the composite z-score (XIP peptide (Xip251-270)) is reported as 0.477 and the z-score [2] is reported as -2.83. The z-score [3] was -2.35 (inactive), the z-score [4] was -0.67 (inactive) and the z-score [5] was -0.295 (inactive).

For CC(C)c1ccc(NN2C(C(O)C(C)c3ccccc3)C=CC3C(=O)N(c4ccccc4)C(=O)C32)cc1 (stereo unspecified), the composite z-score [1] was 2.17 (inactive), the composite z-score (XIP peptide (Xip251-270)) was 0.77 and the z-score [2] was -0.119. The z-score [3] was -2.2 (inactive), the z-score [4] was 0.545 (inactive) and the z-score [5] was 0.739 (inactive).

For C=C(CCCC)C(=O)CC[C@@H](OC(C)=O)c1ccc(OCCO)cc1, the composite z-score [1] was 0.386 (inactive), the composite z-score (XIP peptide (Xip251-270)) was 0.607 and the z-score [2] was -2.07. For the same compound, the z-score [3] was -5.09 (inactive), the z-score [4] was -0.266 (inactive) and the z-score [5] was -0.266 (inactive).

For COC(=O)C1(CC(C)C)C=C2C(=C(C)C(=O)C2C)CN1 (stereo unspecified), the composite z-score [1] was -0.583 (inactive), the composite z-score (XIP peptide (Xip251-270)) was 0.992 and the z-score [2] was 0.51. For the same compound, the z-score [3] was -4.02 (inactive), the z-score [4] was 0.886 (inactive) and the z-score [5] was 0.911 (inactive).

In the case of C=CCOC(=O)[C@@H]1[C@H]2C(=O)O[C@H](c3ccccc3)[C@H](c3ccccc3)N2[C@H](c2ccc(OCCOC(=O)[C@@H]3C[C@@H]4C(=O)N[C@@H](CC(C)C)C(=O)N4[C@@H]3c3ccc(O)cc3)cc2)[C@@]12C(=O)Nc1ccc(I)cc12, the composite z-score [1] is reported as 0.78 (inactive), the composite z-score (XIP peptide (Xip251-270)) is reported as 0.761 and the z-score [2] is reported as -1.51. The z-score [3] was 0.374 (inactive), the z-score [4] was -0.926 (inactive) and the z-score [5] was -0.838 (inactive).

With COCCCNC(=O)[C@@]1(Cc2ccccc2I)c2ccccc2C(=O)N(C2CCCCC2)[C@H]1c1ccc(CO)cc1 the composite z-score [1] was 0.26 (inactive), the composite z-score (XIP peptide (Xip251-270)) was 0.744 and the z-score [2] was -1.99. For the same compound, the z-score [3] was -5.35 (inactive), the z-score [4] was -0.0463 (inactive) and the z-score [5] was 0.155 (inactive).

For C[C@]12C(=O)N(CCO)[C@@H]3C(=O)N(c4ccc(Cl)cc4)CC=CC31O[C@@H]1/C=C\CCCOC(=O)C12 (stereo partly specified), the composite z-score [1] was -0.0502 (inactive), the composite z-score (XIP peptide (Xip251-270)) was 0.913 and the z-score [2] was -1.39. The z-score [3] was -3.46 (inactive), the z-score [4] was 0.245 (inactive) and the z-score [5] was 0.129 (inactive).

In the case of O=C(CS)NCCCCCCNC(=O)[C@H]1C[C@H]2C(=O)NCC(=O)N2[C@H]1c1cccc(OCCO)c1, the composite z-score [1] is reported as 0.419 (inactive), the composite z-score (XIP peptide (Xip251-270)) is reported as 0.702 and the z-score [2] is reported as -1.34. For the same compound, the z-score [3] was -2.25 (inactive), the z-score [4] was -0.321 (inactive) and the z-score [5] was -0.529 (inactive).

With CN(C)CCCC[C@@H]1NC(=O)[C@H]2C[C@@H](C(=O)NCCCCCCNC(=O)CS)[C@@H](c3cccc(OCCO)c3)N2C1=O the composite z-score [1] was 0.305 (inactive), the composite z-score (XIP peptide (Xip251-270)) was 0.603 and the z-score [2] was 0.162. For the same compound, the z-score [3] was -1.91 (inactive), the z-score [4] was 0.542 (inactive) and the z-score [5] was 0.68 (inactive).

In the case of COC(=O)C(CC#Cc1ccc2c(c1)[C@]1(C(=O)N2)[C@H](C(=O)N2CCN(c3ncccn3)CC2)[C@H]2C(=O)O[C@H](c3ccccc3)[C@H](c3ccccc3)N2[C@@H]1c1ccc(O)cc1)C(=O)OC, the composite z-score [1] is reported as 0.959 (inactive), the composite z-score (XIP peptide (Xip251-270)) is reported as 0.782 and the z-score [2] is reported as -2.28. The z-score [3] was -2.37 (inactive), the z-score [4] was -0.413 (inactive) and the z-score [5] was -1.02 (inactive).

With O=C(NCC(F)(F)F)[C@@H]1c2ccccc2C(=O)N(Cc2cc(C(F)(F)F)cc(C(F)(F)F)c2)[C@H]1c1ccc(CO)cc1 the composite z-score [1] was -0.398 (inactive), the composite z-score (XIP peptide (Xip251-270)) was 0.637 and the z-score [2] was 0.362. The z-score [3] was -2.44 (inactive), the z-score [4] was -0.373 (inactive) and the z-score [5] was -0.356 (inactive).

In the case of C=CCNC(=O)[C@@H]1[C@H]2C(=O)O[C@H](c3ccccc3)[C@H](c3ccccc3)N2[C@H](c2ccc(OCCO)cc2)[C@@]12C(=O)N(C(=O)OCCOC)c1ccccc12, the composite z-score [1] is reported as 1.44 (inactive), the composite z-score (XIP peptide (Xip251-270)) is reported as 0.718 and the z-score [2] is reported as -0.643. For the same compound, the z-score [3] was -3.58 (inactive), the z-score [4] was -0.0546 (inactive) and the z-score [5] was 0.0358 (inactive).

With COCCCNC(=O)[C@@]1(c2ccc([N+](=O)[O-])cc2)CC(=O)N(C2CCCCC2)[C@@H]1c1ccc(CO)cc1I the composite z-score [1] was 0.266 (inactive), the composite z-score (XIP peptide (Xip251-270)) was 0.728 and the z-score [2] was -0.768. For the same compound, the z-score [3] was -4.5 (inactive), the z-score [4] was 0.237 (inactive) and the z-score [5] was 0.36 (inactive).

For COc1ccc(CCNC(=O)[C@@]2(C)c3ccccc3C(=O)N(Cc3ccc(OC(F)(F)F)cc3)[C@H]2c2ccc(CO)cc2)cc1, the composite z-score [1] was 1.06 (inactive), the composite z-score (XIP peptide (Xip251-270)) was 0.666 and the z-score [2] was -1.21. For the same compound, the z-score [3] was -4.22 (inactive), the z-score [4] was -0.141 (inactive) and the z-score [5] was -0.102 (inactive).

With COC(=O)[C@H](Cc1ccccc1)N1CC(C)(OC)O[C@@H](Cc2ccccc2)[C@H]1/C=C/C1CC1 (stereo partly specified) the composite z-score [1] was 0.242 (inactive), the composite z-score (XIP peptide (Xip251-270)) was -0.128 and the z-score [2] was 0.291. For the same compound, the z-score [3] was -4.77 (inactive), the z-score [4] was 0.512 (inactive) and the z-score [5] was 1.22 (inactive).

With CN1C(=O)C2C=CC(C(O)c3cccs3)N(N(c3ccccc3)c3ccccc3)C2C1=O (stereo unspecified) the composite z-score [1] was 0.564 (inactive), the composite z-score (XIP peptide (Xip251-270)) was 0.482 and the z-score [2] was -0.0266. For the same compound, the z-score [3] was -4.42 (inactive), the z-score [4] was 0.557 (inactive) and the z-score [5] was -0.499 (inactive).

With C=C(COC)/C(=C/C[C@@H](OC(C)=O)c1cccc(OCCO)c1)c1cnc2ccccc2c1 the composite z-score [1] was 0.281 (inactive), the composite z-score (XIP peptide (Xip251-270)) was 0.21 and the z-score [2] was -3.1. The z-score [3] was -5.52 (inactive), the z-score [4] was 0.271 (inactive) and the z-score [5] was -0.181 (inactive).

In the case of COC(=O)[C@@]1(Cc2ccc(F)cc2)[C@H]2c3cc(C(=O)N4CCCC4)n(Cc4ccc(OC(F)(F)F)cc4)c3C[C@H]2CN1C(=O)c1ccccc1, the composite z-score [1] is reported as 0.124 (inactive), the composite z-score (XIP peptide (Xip251-270)) is reported as 0.267 and the z-score [2] is reported as 0.096. For the same compound, the z-score [3] was -3.8 (inactive), the z-score [4] was 1.06 (inactive) and the z-score [5] was 0.639 (inactive).

With CCOC(=O)C[C@H]1[C@H](OC(=O)c2ccc(-c3ccccc3)cc2)[C@@H](NC(=O)c2ccc(-c3ccccc3)cc2)c2cc(OCCCO)ccc2N1C(=O)c1ccccc1 the composite z-score [1] was 1.11 (inactive), the composite z-score (XIP peptide (Xip251-270)) was 0.426 and the z-score [2] was -0.482. For the same compound, the z-score [3] was -1.22 (inactive), the z-score [4] was -0.166 (inactive) and the z-score [5] was 0.205 (inactive).

For COCCCNC(=O)[C@]1(Cc2ccccc2CN=[N+]=[N-])N=C(c2ccc(OCCCO)cc2)O[C@@H]1c1ccccc1N=[N+]=[N-], the composite z-score [1] was 0.228 (inactive), the composite z-score (XIP peptide (Xip251-270)) was -0.184 and the z-score [2] was -2.03. For the same compound, the z-score [3] was -0.994 (inactive), the z-score [4] was -0.364 (inactive) and the z-score [5] was -0.601 (inactive).

For CC(C)(C)OC(=O)CC[C@]1(C(=O)N2CCOCC2)COC(c2ccc(OCCCO)cc2)=N1, the composite z-score [1] was -0.199 (inactive), the composite z-score (XIP peptide (Xip251-270)) was 0.0906 and the z-score [2] was 0.33. The z-score [3] was -3.78 (inactive), the z-score [4] was -0.16 (inactive) and the z-score [5] was -0.0926 (inactive).

With C=CCNC(=O)[C@H]1[C@@H]2C(=O)O[C@@H](c3ccccc3)[C@@H](c3ccccc3)N2[C@@H](c2ccc(O)cc2)[C@]12C(=O)Nc1ccccc12 the composite z-score [1] was -0.067 (inactive), the composite z-score (XIP peptide (Xip251-270)) was 0.821 and the z-score [2] was 0.478. For the same compound, the z-score [3] was -3.97 (inactive), the z-score [4] was 0.0866 (inactive) and the z-score [5] was 0.432 (inactive).

For COC(=O)[C@@]1(Cc2ccc(F)cc2)[C@H]2c3cc(C(=O)N4CCCC4)n(CCc4c[nH]c5cc(F)ccc45)c3C[C@H]2CN1C(=O)c1ccccc1, the composite z-score [1] was 0.0421 (inactive), the composite z-score (XIP peptide (Xip251-270)) was 0.684 and the z-score [2] was -1.4. For the same compound, the z-score [3] was -2.5 (inactive), the z-score [4] was -0.332 (inactive) and the z-score [5] was -0.589 (inactive).
